# Experimental data reported in PubChem BioAssay (EPA / NIEHS).
# Several values for one entry are separate records, joined by “and”; a condition that tells them apart may be missing. Equal values may be shown once. Some structures have more than one record in an assay (separate samples or runs), and their calls can disagree. Activity calls are given as the source filed them. Rule for the calls: active = hit-call score of the fitted dose curve at least 0.9, where 1 is the maximum; inactive = score below 0.9.
# What was measured:
# [1] = BSK_hDFCGF_SRB: Viability Assessment in the BioMAP Diversity Plus: hDFCGF Assay (AID 2283061); details: primary human foreskin fibroblasts;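 note: cells exposed to compound for 24 h before the read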
# In short: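 Viability was read as total protein: after 10% TCA fixation, wells were stained with 0.1% sulforhodamine B and read at 560 nm. Primary human foreskin fibroblasts were dosed for 24 h, with bidirectional fitting versus DMSO.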
# [2] = read-out: TIMP metallopeptidase inhibitor 1 (TIMP1), TIMP1 (gene 7076); assay: BSK_hDFCGF_TIMP1: BioMAP Diversity Plus: hDFCGF Assay for TIMP metallopeptidase inhibitor 1 (TIMP1) Biomarker Activity (AID 2283062); details: primary human foreskin fibroblasts; actives raise or lower the signal
# In short: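 TIMP-1 measured by ELISA 24 h after chemical dosing of primary human skin fibroblasts, with gain or loss fitted relative to DMSO. Parallel SRB staining (560 nm) monitored overt cytotoxicity.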
# [3] = read-out: Monokine induced gamma interferon (MIG), CXCL9 (gene 4283); assay: BSK_hDFCGF_MIG: BioMAP Diversity Plus: hDFCGF Assay for Monokine induced gamma interferon (MIG) Biomarker Activity (AID 2283063); details: primary human foreskin fibroblasts; actives raise or lower the signal
# In short: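 Human primary foreskin fibroblasts in the hDFCGF system, exposed to test chemical for 24 h; MIG measured by ELISA. Bidirectional curve fitting against DMSO negative control as activity baseline.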
# [4] = read-out: Matrix Metallopeptidase 1 (MMP1), MMP1 (gene 4312); assay: BSK_hDFCGF_MMP1: BioMAP Diversity Plus: hDFCGF Assay for Matrix Metallopeptidase 1 (MMP1) Biomarker Activity (AID 2283064); details: primary human foreskin fibroblasts; actives raise or lower the signal
# In short: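 Primary human foreskin fibroblasts exposed to chemicals for 24 h; MMP1 measured by ELISA. Cytotoxicity tracked by SRB staining in parallel cultures; bidirectional fit relative to DMSO.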
# [5] = read-out: Vascular cell adhesion molecule 1 (VCAM1), VCAM1 (gene 7412); assay: BSK_hDFCGF_VCAM1: BioMAP Diversity Plus: hDFCGF Assay for Vascular cell adhesion molecule 1 (VCAM1) Biomarker Activity (AID 2283065); details: primary human foreskin fibroblasts; actives raise or lower the signal;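 for AC50: VCAM-1 protein level quantified by ELISA after 24 h chemical exposure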
# In short: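 ELISA readout of VCAM-1 on human dermal fibroblast primary cultures, 24 h after chemical exposure. Gain or loss of signal fitted in both directions against DMSO baseline.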
# [6] = read-out: Plasminogen activator inhibitor-1 (PAI1), SERPINE1 (gene 5054); assay: BSK_hDFCGF_PAI1: BioMAP Diversity Plus: hDFCGF Assay for Plasminogen activator inhibitor-1 (PAI1) Biomarker Activity (AID 2283066); details: primary human foreskin fibroblasts; actives raise or lower the signal
# In short: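 Human foreskin fibroblasts in the hDFCGF system were dosed with compound for 24 h; PAI-1 was quantified by ELISA. Bidirectional curve fitting used DMSO as negative control and baseline.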
# [7] = read-out: Intercellular Adhesion Molecule 1 (ICAM1), ICAM1 (gene 3383); assay: BSK_KF3CT_ICAM1: BioMAP Diversity Plus: KF3CT Assay for Intercellular Adhesion Molecule 1 (ICAM1) Biomarker Activity (AID 2283067); details: primary human keratinocytes with fibroblasts; actives raise or lower the signal
# In short: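 Cell-surface ICAM-1 was measured by ELISA 24 h after dosing primary human skin keratinocytes co-cultured with fibroblasts. Parallel SRB staining tracked overt cytotoxicity. Gain or loss of signal was fitted relative to DMSO.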
# [8] = read-out: Interferon-gamma inducible Protein 10 (IP10), CXCL10 (gene 3627); assay: BSK_KF3CT_IP10: BioMAP Diversity Plus: KF3CT Assay for Interferon-gamma inducible Protein 10 (IP10) Biomarker Activity (AID 2283068); details: primary human keratinocytes with fibroblasts; actives raise or lower the signal
# In short: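 ELISA read-out of IP-10 after 24 h chemical dosing of human skin primary co-culture (keratinocytes, foreskin fibroblasts). Gain or loss of signal relative to DMSO, bidirectional curve fit.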
# [9] = read-out: Interleukin-1 alpha (IL1a), IL1A (gene 3552); assay: BSK_KF3CT_IL1a: BioMAP Diversity Plus: KF3CT Assay for Interleukin-1 alpha (IL1a) Biomarker Activity (AID 2283070); details: primary human keratinocytes with fibroblasts; actives raise or lower the signal
# In short: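 Primary human keratinocyte plus foreskin fibroblast co-culture, dosed and measured at 24 h in 96-well plates. IL-1a level quantified by ELISA; bidirectional fit relative to DMSO.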
# [10] = BSK_KF3CT_SRB: Viability Assessment in the BioMAP Diversity Plus: KF3CT Assay (AID 2283069); details: primary human keratinocytes with fibroblasts;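 note: total protein by sulforhodamine B staining as a cytotoxicity measure; read 24 h after compound addition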
# In short: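 Human keratinocyte and foreskin fibroblast co-culture exposed to chemical for 24 h. Total protein measured in parallel cultures by 0.1% sulforhodamine B staining after 10% TCA fixation, read at 560 nm; bidirectional fit relative to DMSO.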
Structure (SMILES),AC50 [1],outcome [1],outcome [2],AC50 [3],outcome [3],outcome [4],outcome [5],outcome [6],outcome [7],outcome [8],AC50 [9],outcome [9],outcome [10],AC50 [2],AC50 [5],AC50 [6],AC50 [7],AC50 [8],AC50 [4],AC50 [10]
O=C(O)C(F)(F)C(F)(F)C(F)(F)C(F)(F)C(F)(F)C(F)(F)C(F)(F)F,1.5 µM (active),inactive,inactive,30 µM (active),inactive,inactive,inactive,inactive,inactive,inactive,30 µM (active),inactive,,,,,,,,
CC(C)OC(=O)Nc1cccc(Cl)c1,,inactive,inactive,,inactive,inactive,inactive,inactive,inactive,inactive,,inactive,,,,,,,,
O=[N+]([O-])/N=C1\NCCN1Cc1ccc(Cl)nc1,,inactive,inactive,,inactive,inactive,inactive,inactive,inactive,inactive,,inactive,,,,,,,,
Cc1[nH]c(=O)n(C(C)(C)C)c(=O)c1Cl,,inactive,inactive,,inactive,inactive,inactive,inactive,inactive,inactive,,inactive,inactive,,,,,,,
COc1cc(OC)nc(NC(=O)NS(=O)(=O)c2cc(NC=O)ccc2C(=O)N(C)C)n1,,inactive,inactive,,inactive,inactive,inactive,inactive,inactive,inactive,,inactive,,,,,,,,
O=S(=O)(O)C(F)(F)C(F)(F)C(F)(F)C(F)(F)C(F)(F)C(F)(F)C(F)(F)C(F)(F)F,20 µM (active),inactive,inactive,30 µM (active) and 50.4 µM (active),inactive,inactive,inactive,inactive,inactive,inactive,28.1 µM (active) and 16.4 µM (active),inactive,,0.485 µM (active),20 µM (active) and 29.6 µM (active) and 30 µM (active),20 µM (active) and 48.5 µM (active),29.9 µM (active),23.1 µM (active) [middle of 5 runs],,
O=C(NC(=O)c1c(F)cccc1F)Nc1ccc(OC(F)(F)C(F)OC(F)(F)F)c(Cl)c1 (stereo not drawn),,inactive,inactive,,inactive,inactive,inactive,inactive,inactive,inactive,,inactive,inactive,,,,,,,
CC1(C)C(C=C(Cl)Cl)C1C(=O)OC(C#N)c1ccc(F)c(Oc2ccccc2)c1 (stereo not drawn),31.1 µM (active),,inactive,,inactive,inactive,inactive,inactive,inactive,inactive,,inactive,inactive,,,,,,,
O=C(O)CCCOc1ccc(Cl)cc1Cl,,inactive,inactive,,inactive,inactive,inactive,inactive,inactive,,,inactive,,,,,,23.6 µM (active),,
COP(=S)(OC)Oc1ccc([N+](=O)[O-])cc1,,inactive,,,inactive,inactive,inactive,,inactive,,,inactive,,5.75 µM (active),,6.41 µM (active),,9.18 µM (active),,
CCC(C)(NC(=O)c1cc(Cl)c(C)c(Cl)c1)C(=O)CCl (stereo not drawn),7.6 µM (active),,,6.77 µM (active),,,,,,,26.6 µM (active),,,34.3 µM (active),5.49 µM (active),8.04 µM (active),16.5 µM (active),10.8 µM (active),30.4 µM (active),31.8 µM (active)
CCOc1nc(NC)nc(NC(=O)NS(=O)(=O)c2ccccc2C(=O)OC)n1,,inactive,,,inactive,,inactive,,inactive,,,inactive,,25.5 µM (active),,5.36 µM (active),,20 µM (active),20 µM (active),
